Shown are actives, neighbours in structure and some others; about 3.4% of the full set was active somewhere.
TROY NFkB inh = inhibitors of TROY-dependent NF-kB signaling | Q293 LMP1-TROYcd NF-kB luciferase reporter, 4 h | inhibition, % at 10 µM | 360,000 compounds, 0.98% hits | AID 1347056;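 active = compounds whose plate-normalised and pattern-corrected inhibition of the luciferase reporter signal at the single screening dose is 50% or more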
EBV LMP1 NFkB = reduces LMP1-driven NF-kappaB luciferase signal | LMP1-induced NF-kappaB luciferase reporter cells, luminescence | inhibition, % at 12.5 µM | 350,000 compounds, 0.69% hits; in the data active = inhibition above about 41%; inconclusive = no clear call, values can overlap the other calls;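 note: 0% = neutral control wells and 100% = reference inhibitor control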
TRPM1 prom inh = MITF TRPM1 promoter inhibition in SK-MEL-5 cells; SK-MEL-5 TRPM1 promoter luciferase, 24 h; inhibition, % at 12.5 µM; 330,000 compounds, 0.83% hits; AID 488899;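 active = mean inhibition across replicates of 60% or more, whatever share of single replicates reaches that level; inconclusive = some that reach 60%, reason not given; inactive = mean inhibition across replicates below 60%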
TWEAK Fn14 block = TWEAK-Fn14 signaling inhibition | TWEAK-stimulated Fn14 reporter cells, luciferase luminescence, 8 h | inhibition, % at 10 µM | 360,000 compounds, 2% hits; in the data active = inhibition above about 50%
HIF-2a block = blocks HIF-2a reporter activity; 786-0 RCC cells HIF-2a reporter, luciferase luminescence, overnight; 360,000 compounds, 0.72% hits; inhibition, % at 18.8 µM;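 active = inhibition of the luminescence signal of 40% or more relative to plate controls, in a single-dose primary screen at 18.75 µM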
Shn3 3UTR inh = Schnurri-3 reporter inhibition in Clone20 osteoblasts | Clone20 osteoblast Shn3 3'UTR firefly luciferase, 24 h | inhibition, % at 12.5 µM | 360,000 compounds, 0.52% hits | AID 588674;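 active = mean inhibition of at least 75% with every replicate also reaching 75%; inconclusive = mean inhibition at least 75% but some replicate below; inactive = mean inhibition below 75%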;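 note: 0% = median of neutral control wells and 100% = pilot-screen positive control compound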
Mdm2-MdmX confirm = Mdm2/MdmX (human) interaction inhibition, confirmed. inhibition, % at 8 µM. SaOS-2 split-luciferase Mdm2/MdmX complementation, luminescence. 740 compounds, 99% hits. shares compounds with HIF-2a block;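 active = mean inhibition of the luminescence signal across two replicates at or above 26 percent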
Target sequence (O15151 whole entry, looked up): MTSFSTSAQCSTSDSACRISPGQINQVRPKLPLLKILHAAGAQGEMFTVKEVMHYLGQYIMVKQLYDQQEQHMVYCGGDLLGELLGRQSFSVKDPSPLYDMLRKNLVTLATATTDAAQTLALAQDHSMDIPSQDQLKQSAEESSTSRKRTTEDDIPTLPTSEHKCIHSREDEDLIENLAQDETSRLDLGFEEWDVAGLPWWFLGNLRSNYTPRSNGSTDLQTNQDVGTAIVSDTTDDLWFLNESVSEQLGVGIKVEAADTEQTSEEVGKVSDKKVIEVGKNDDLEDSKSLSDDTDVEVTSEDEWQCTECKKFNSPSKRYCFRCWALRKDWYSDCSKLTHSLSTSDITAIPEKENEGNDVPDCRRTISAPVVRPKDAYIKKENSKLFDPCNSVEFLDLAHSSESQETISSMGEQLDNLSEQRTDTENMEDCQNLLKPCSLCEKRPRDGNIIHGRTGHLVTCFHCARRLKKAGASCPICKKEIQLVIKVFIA
Target sequence (Q00987 whole entry, looked up): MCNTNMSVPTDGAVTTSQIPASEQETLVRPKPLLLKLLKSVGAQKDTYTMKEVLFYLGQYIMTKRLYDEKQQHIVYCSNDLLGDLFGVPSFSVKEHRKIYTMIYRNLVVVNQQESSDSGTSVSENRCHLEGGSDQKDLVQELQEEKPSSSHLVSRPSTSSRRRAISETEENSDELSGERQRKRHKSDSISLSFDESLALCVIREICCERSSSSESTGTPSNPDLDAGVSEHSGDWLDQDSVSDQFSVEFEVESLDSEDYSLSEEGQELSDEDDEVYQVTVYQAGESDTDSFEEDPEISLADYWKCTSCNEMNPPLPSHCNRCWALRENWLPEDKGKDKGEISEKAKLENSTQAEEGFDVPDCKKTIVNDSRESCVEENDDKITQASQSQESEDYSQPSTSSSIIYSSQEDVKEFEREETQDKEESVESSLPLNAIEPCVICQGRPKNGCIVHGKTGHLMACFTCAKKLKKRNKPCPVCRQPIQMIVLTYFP
HIF-2a conf = HIF-2a inhibition, single concentration confirmation. AID 651580. 786-0 RCC cells, HIF-2a luciferase reporter luminescence, overnight. inhibition, % at 18.8 µM. shares compounds with HIF-2a block. 1,800 compounds, 56% hits;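 active = mean inhibition across four replicates of at least 40 percent at the single tested concentration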
HIF-1a counter = counter-screen for HIF-2a inhibitors: HIF-1a inhibition in MiaPaCa-2 cells. shares compounds with HIF-2a block. MiaPaCa-2 HIF-1a luciferase reporter, desferoxamine, overnight. inhibition, % at 18.8 µM. 1,800 compounds, 72% hits. AID 651589;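 active = mean inhibition of the reporter signal across four replicates at the single tested dose of 50% or more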
The depositor's hits bear a star; u = inconclusive; x = not tested or not shown.

SMILES	TROY NFkB inh	EBV LMP1 NFkB	TRPM1 prom inh	TWEAK Fn14 block	HIF-2a block	Shn3 3UTR inh	HIF-2a conf	HIF-1a counter	others
O=C(COC(=O)c1nc(Cl)c(Cl)c(Cl)c1Cl)NCc1ccccc1	32	-30	50	85*	70*	0	18	-19
Cc1c(C)c2ccc(OCc3ccc(C(=O)O)o3)c(C)c2oc1=O	-62	2	23	49	50*	8	5	-38
O=c1cnnc(N/N=C/c2ccccn2)[nH]1	20	76*	80*	-7	14	96*	x	x	Mdm2-MdmX confirm=87*
O=S(=O)(c1cc(F)ccc1F)N1CCN2CCCC2C1 (stereo not drawn)	1	8	7	-13	16	-2	x	x
CCN(CC)c1ccc(S(=O)(=O)Nc2cc(Cl)ccc2Cl)cc1NC(=S)NC(=O)C1CCCC1	23	8	0	42	13	4	x	x
CCOC(=O)C1=C(O)/C(=C/c2cn(CC(=O)NCC3CCCO3)c3ccccc23)SC1=Nc1ccc(C)cc1 (stereo not drawn)	0	-7	88*	26	-19	69	x	x	Mdm2-MdmX confirm=86*
CN1CC2=Cc3ccccc3OC23Oc2ccccc2C=C3C1	-9	-6	17	28	92*	19	20	79*
CC(=O)OC(C)(C)/C=C/C(=O)[C@](C)(O)C1[C@H](O)C[C@@]2(C)C3CC=C4C(C=C(O[C@@H]5O[C@H](CO)[C@@H](O)[C@H](O)[C@H]5O)C(=O)C4(C)C)[C@]3(C)C(=O)C[C@]12C (stereo partly drawn)	-4	-7	52	-62	46*	15	-14	3
CC(=O)C(=Cc1ccc(Cl)cc1)C(=O)c1ccccc1	19	x	x	95*	91*	72	92*	105*
CN1OC[C@@H]2CN[C@H](c3ccc(-c4cc5ccccc5o4)cc3)C[C@@H]21	90*	80*	x	106*	90*	85	96*	98*
O=C(Nc1ccc(Cl)cc1)c1nc[nH]c1C(=O)NCCN(CCNC(=O)c1[nH]cnc1C(=O)Nc1ccc(Cl)cc1)CCNC(=O)c1[nH]cnc1C(=O)Nc1ccc(Cl)cc1	6	-2	40	11	-42	10	x	x	Mdm2-MdmX confirm=100*
CCN1CCN(C(=O)c2cnn3c(C(F)F)cc(-c4ccc(C)cc4)nc23)CC1	4	-13	10	-30	9	7	x	x
COc1ccc(C(=O)N[C@H](C(=O)NCCc2ccc3c(c2)OCCO3)C(C)C)cc1	27	0	0	18	4	13	x	x
CCOC(=O)/C(=C\c1cccnc1)C(=O)c1cc(C(C)=O)c(Nc2ccccc2)s1	86*	27	98*	106*	96*	98*	x	x	Mdm2-MdmX confirm=103*
c1ccc(-c2cnnc(-c3ccccn3)n2)cc1	-54	-6	-83	-12	-198	-50	x	x
N#Cc1ccccc1CSc1nc(N)cc(N)n1	1	1	1	9	7	-4	x	x
COC[C@H]1CCCN1[C@@H]1CS(=O)(=O)N[C@H]1COCc1ccccc1	3	x	x	-4	3	0	x	x
O=S(=O)(c1cccs1)N1CCN(CCOc2ccc(Cl)cc2)CC1	30	9	6	19	5	84	x	x
Cc1cc(NC(=O)CSc2nc3cc(Cl)ccc3o2)no1	-32	4	-7	-13	-39	-10	x	x
CCN(CC)CC(=O)c1ccc(-c2ccccc2)cc1	-13	-3	-3	16	46*	13	7	28
Cc1ccc(Nc2cc(=O)oc3ccccc23)c(C)c1	3	1	13	41	-40	20	x	x
CCOc1ccc(OCc2ccc(C(=O)N3CCCC3)o2)cc1	-22	6	-5	13	-96	-8	x	x
Cc1nnc(SC(=O)N2c3ccccc3Sc3ccccc32)s1	49	u	76*	90*	19	62	x	x	Mdm2-MdmX confirm=103*
CN(C)c1ccc(C(=S)NCc2ccco2)cc1	-27	-5	15	63*	52*	2	-13	-47
Cc1ccc2c(c1)=N/C(=N\c1[nH]c(O)c3ccccc13)N=2	-51	-24	x	46	76*	-20	-88	95*

Compound activity deposited in PubChem by several laboratories.
